The values that follow come from PubChem BioAssay (NCI).

Compounds without any hit were thinned out: in the full panel of roughly 83,000, 20% have a hit.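 96-well plates, one dose, 48 hours. Percent growth reported; active if below 10.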 Unmarked numbers belong to inactive results. Calls of active or inactive are those of the source.

Test systems include DU-145 prostate; K-562 leukemia; MALME-3M melanoma; MDA-MB-231 breast; RXF 393 renal; SF-268 CNS; SF-295 CNS; SF-539 CNS; M14 melanoma; UACC-257 melanoma.
What all share (assay): NCI-60 one-dose screen, 48 h (100 = growth as untreated, 0 = no growth, -100 = all killed)
What all share (conditions): 10 µM

Take `COc1ccc2nc(Cl)c(Cn3nnc(Cc4ccccc4)n3)cc2c1`: the growth in the assay on DU-145 prostate is 61.6%; in the assay on K-562 leukemia, 32.9%; with MALME-3M melanoma, 34.4%; with MDA-MB-231 breast, 50.7%; in the assay with RXF 393 renal it was 60.2%; in the assay with SF-268 CNS it was 51.5%. The growth in the assay with SF-295 CNS was 37.4%; in the assay on SF-539 CNS, 67.5%; in the assay with M14 melanoma, 30.3%.

Consider `CN1CCc2c(sc3nc4n(-c5ccc(Cl)cc5)c(=O)[nH]n4c(=O)c23)C1`, for which the growth in the assay with DU-145 prostate was 103%; with K-562 leukemia, 107%; in the assay with MALME-3M melanoma it was 98.5%; in the assay on MDA-MB-231 breast it was 120%; in the assay with RXF 393 renal, 118%; in the assay on SF-268 CNS, 106%. In addition, the values for the growth in the assay on SF-295 CNS, in the assay with SF-539 CNS and with M14 melanoma were 104%, 99.8% and 99.3%, respectively.

As to `COc1cc(Cc2cc(-c3ccccc3)n[nH]c2=O)cc(OC)c1OC`, the growth is 84.2% with DU-145 prostate; 19.3% in the assay with K-562 leukemia; 71.8% in the assay with MALME-3M melanoma; 54.7% in the assay with MDA-MB-231 breast; 60% in the assay with RXF 393 renal; 69.8% in the assay on SF-268 CNS. The results for the growth in the assay on SF-295 CNS, in the assay with SF-539 CNS and in the assay on M14 melanoma were 61.3%, 61.4% and 18.4%, respectively.

With `Cc1cc(SCc2ccccc2)nc(N)n1`, the growth was 104% in the assay with DU-145 prostate; 105% in the assay on K-562 leukemia; -0.674% (active) with MALME-3M melanoma; 107% with MDA-MB-231 breast; 124% with RXF 393 renal; 100% with SF-268 CNS. The figures for the growth in the assay with SF-295 CNS, with UACC-257 melanoma and with M14 melanoma were 102%, 125% and 115%, respectively.

For the compound `COc1ccc([C@H]2[C@H](C(=O)Nc3cccnc3)c3ccccc3C(=O)N2c2ccccc2)cc1`, the growth in the assay on DU-145 prostate was 107%; in the assay on K-562 leukemia, 99.9%; in the assay with MALME-3M melanoma, 108%; with MDA-MB-231 breast, 95.9%; with RXF 393 renal, 94.2%; in the assay on SF-268 CNS, 93.9%. The growth in the assay on SF-295 CNS is 70.7%; in the assay with SF-539 CNS, 114%; in the assay on M14 melanoma, 86.2%.

On to `COc1ccc2nc3cc(Cl)ccc3c(N)c2c1`, for which the growth was -96.8% (active) with DU-145 prostate; -60.6% (active) in the assay with K-562 leukemia; -71.8% (active) in the assay with MALME-3M melanoma; -94.1% (active) in the assay on MDA-MB-231 breast; -98.1% (active) in the assay with RXF 393 renal; -85.7% (active) with SF-268 CNS. The growth was -90.3% (active) in the assay on SF-539 CNS and -81.2% (active) with UACC-257 melanoma.

In the case of `CCOC(=O)c1sc2ncnc(Nc3ccc(NC(=O)Nc4ccc(Cl)cc4)cc3)c2c1C`, the growth in the assay on DU-145 prostate was 54%; in the assay on K-562 leukemia, 83.7%; in the assay with MALME-3M melanoma it was 26.4%; in the assay with MDA-MB-231 breast it was 23.8%; in the assay with RXF 393 renal, 19.4%; with SF-268 CNS, 72.1%. Moreover, the growth with SF-295 CNS was 33.1%; in the assay with SF-539 CNS, -1.23% (active); in the assay with M14 melanoma it was 64.8%.

Take `Cc1c2c[n+](C(C)C)ccc2c(C)c2c1[nH]c1ccccc12`: the growth was 36.1% in the assay on DU-145 prostate; 23.3% in the assay on K-562 leukemia; -25.6% (active) with MALME-3M melanoma; 35.3% with MDA-MB-231 breast; 60.3% in the assay with RXF 393 renal; 15.3% with SF-268 CNS. The growth in the assay with SF-295 CNS is 2.91% (active); with SF-539 CNS, 20.8%; in the assay on M14 melanoma it was 30%.

Take `O=C(Nc1ccc(OS(=O)(=O)c2ccccc2)cc1)C1CCCCC1`: the growth with DU-145 prostate was 92.8%; with K-562 leukemia it was 60.6%; in the assay on MALME-3M melanoma, 81.9%; with MDA-MB-231 breast, 73.1%; in the assay with RXF 393 renal, 87.5%; in the assay with SF-268 CNS, 90.2%. In addition, the growth is 89.7% with SF-295 CNS, 80.4% with SF-539 CNS and 70.3% with M14 melanoma.

For the compound `COc1cc2c3c(n([C@H]4CCOC4)c(=O)c2cc1OC)-c1cc2c(cc1C3=O)OCO2`, the growth was 19.8% in the assay on DU-145 prostate; 59.6% in the assay on K-562 leukemia; 78% with MALME-3M melanoma; 91.8% with MDA-MB-231 breast; 41.7% in the assay with RXF 393 renal; 31.7% with SF-268 CNS. Besides, the growth in the assay on SF-295 CNS was -5.69% (active); in the assay with SF-539 CNS, 1% (active); in the assay with M14 melanoma it was 23%.

On to `O=C(O)c1ccc(-n2cc(CNc3ccc(Oc4ccccc4)cc3)c(-c3ccccc3)n2)cc1`, for which the growth is 99.8% with DU-145 prostate; 78.3% in the assay with K-562 leukemia; 88.6% in the assay with MALME-3M melanoma; 92% with MDA-MB-231 breast; 86.9% with RXF 393 renal; 90.2% in the assay with SF-268 CNS. Further, the growth in the assay with SF-295 CNS was 72.1%; in the assay with SF-539 CNS, 90.6%; with M14 melanoma it was 97.2%.

As for `CCOC(=O)CSc1nc(-c2cc(OC)ccc2OC)cc(-c2ccc(OC)cc2)c1C#N`, the growth with DU-145 prostate was 75.2%; in the assay on K-562 leukemia, 106%; in the assay with MALME-3M melanoma, 98.8%; in the assay on MDA-MB-231 breast, 83.9%; in the assay on RXF 393 renal, 70.3%; in the assay on SF-268 CNS, 73.9%. The figures for the growth in the assay on SF-295 CNS, in the assay with SF-539 CNS and with M14 melanoma were 70.3%, 64.6% and 76.9%, respectively.

With `CCn1c2ccc(O)cc2c2c(C)c3c[n+](C)ccc3c(C)c21`, the growth was 53.7% with DU-145 prostate; 60% with K-562 leukemia; -20.4% (active) in the assay on MALME-3M melanoma; 71.7% in the assay on MDA-MB-231 breast; 57.1% in the assay with RXF 393 renal; -10.1% (active) in the assay on SF-268 CNS. For the same compound, the growth with SF-295 CNS was 13.6%; in the assay with SF-539 CNS, 12.1%; in the assay on M14 melanoma it was 51.8%.

In the case of `COc1ccc(-c2nn(-c3cccc(Cl)c3)cc2C=C(C#N)C#N)cc1`, the growth in the assay with DU-145 prostate was 3.57% (active); in the assay on K-562 leukemia, -13.2% (active); with MALME-3M melanoma it was 17.7%; in the assay on MDA-MB-231 breast, -40.3% (active); in the assay on RXF 393 renal, -5.72% (active); with SF-268 CNS, 13.3%. Further, the growth was 2.34% (active) with SF-539 CNS and 38.5% with UACC-257 melanoma.

On to `O=C1C=C(Nc2cccc(Br)c2)c2ccccc2C1=O`, for which the growth with DU-145 prostate was 22.4%; in the assay on K-562 leukemia, 21.4%; in the assay on MALME-3M melanoma, 47.2%; in the assay with MDA-MB-231 breast, 54.6%; in the assay on RXF 393 renal, 31.8%; in the assay on SF-268 CNS, 58%. The values for the growth in the assay with SF-539 CNS, in the assay with UACC-257 melanoma and with M14 melanoma were 15%, 79.4% and 14.4%, respectively.

In the case of `O=C1/C(=C/c2cccc(F)c2)Cc2ccccc21`, the growth with DU-145 prostate is 113%; in the assay with K-562 leukemia it was 106%; in the assay with MALME-3M melanoma it was 106%; in the assay on MDA-MB-231 breast it was 112%; with RXF 393 renal, 99.4%; in the assay with SF-268 CNS it was 112%. Besides, the growth was 77.9% in the assay with SF-295 CNS, 110% in the assay on SF-539 CNS and 98.8% in the assay with M14 melanoma.
